Shown are actives, neighbours in structure and some others; about 7.6% of the full set was active somewhere.
Gal4-VP16 FLuc – VP16 counterscreen qHTS for inhibitors of ROR gamma transcriptional activity | Potency, µM (series often up to 53.6 µM), usual class: inhibitors | Drosophila S2 Gal4-VP16 UAS-luciferase, luminescence, 20 h | 310,000 compounds, 3.5% hits | AID 2546, 2010;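 further: Gal4-VP16 expression switched on by copper sulfate through the metallothionein promoter; nearly all actives have a fitted effect of over 50% in size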
RORg inh – qHTS for inhibitors of ROR gamma transcriptional activity; 310,000 compounds, 5.4% hits; Nuclear receptor ROR-gamma (Mus musculus), P51450; AID 2551, 2010; Drosophila S2 Gal4-RORgamma UAS-luciferase reporter, 20 h; Potency, µM (highest dose often 53.6 µM), most hits filed as inhibitors; further: nearly all actives have a fitted effect of over 60% in size
Target sequence (P51450 whole entry, looked up, the tested form may be a part): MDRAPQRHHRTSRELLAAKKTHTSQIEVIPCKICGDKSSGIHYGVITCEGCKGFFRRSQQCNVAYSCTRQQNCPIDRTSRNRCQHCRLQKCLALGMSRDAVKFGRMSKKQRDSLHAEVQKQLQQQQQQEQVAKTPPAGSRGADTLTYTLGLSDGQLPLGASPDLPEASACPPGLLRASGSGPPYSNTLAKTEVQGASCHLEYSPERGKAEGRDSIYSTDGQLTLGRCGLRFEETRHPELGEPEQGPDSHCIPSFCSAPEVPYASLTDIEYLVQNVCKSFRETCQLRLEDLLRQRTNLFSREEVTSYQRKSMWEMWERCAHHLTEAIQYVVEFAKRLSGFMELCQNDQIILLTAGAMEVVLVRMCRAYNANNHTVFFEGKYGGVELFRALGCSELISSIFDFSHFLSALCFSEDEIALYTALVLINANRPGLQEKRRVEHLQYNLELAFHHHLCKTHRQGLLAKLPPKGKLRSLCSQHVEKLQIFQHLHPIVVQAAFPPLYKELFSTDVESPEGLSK
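Drosophila Schneider cells stably carrying a metallothionein-driven Gal4 DBD–ROR gamma fusion and a UAS-Photinus luciferase reporter were exposed to compound for 1 hr, then induced with copper sulfate (700 uM final) for 20 hr at ambient temperature before luminescence reading.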
ELG1 repair inh – qHTS screen for small molecules that inhibit ELG1-dependent DNA repair in human embryonic kidney (HEK293T) cells expressing luciferase-tagged ELG1; HEK293T ELG1-luciferase reporter, luminescence, 16 h; DNA damage induced by 5-fluorouridine; Potency, µM (highest dose often 46.1 µM), most hits filed as inhibitors; 330,000 compounds, 2.3% hits; AID 504467, 2011; further: nearly all actives have a fitted effect of over 55% in size
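Cells (2,000 per well) received 5-fluorouridine plus test compound or DMSO and were incubated 16 hr at 37 °C, 5% CO2. Luciferase activity was read by luminescence 30 min after ONE-Glo addition; signal suppression marked inhibition of damage-induced ELG1 function.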
p53 reactivation – qHTS assay for re-activators of p53 using a Luc reporter | H1299 p53-A138V BP100-luciferase reporter, luminescence, 24 h | Potency, µM (doses to about 92.2 µM), usual class: activators | 320,000 compounds, 0.063% hits | AID 504706, 2011; further: nearly all actives have a fitted effect of over 45% in size
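p53-null H1299 cells stably carrying temperature-sensitive p53-A138V and a BP100-luciferase reporter were pinned with compounds (4-point, 1:5 series) and held 24 hrs at 37 deg C. Luminescence was read 10 min after detection reagent.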
BRCA1 expr up – qHTS Assay to Identify Small Molecule Activators of BRCA1 Expression. MCF7-BRCA1-FFLuc reporter, luminescence, 48 h; response scale: scaled: vehicle 0%, 10 µM genistein 100%. Potency, µM (doses to about 46.1 µM), hits mostly activators. 380,000 compounds, 1.1% hits. AID 624202, 2012; further: nearly all actives have a fitted effect of over 80% in size
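MCF7-BRCA1-FFLuc, 2000 cells/well; 2 h attach, 37 °C/5% CO2; compound 48 h; luciferase substrate 15 min; luminescence end-point. Norm. to genistein 10 microM max activation and DMSO; concentration-response curves fitted.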
Giardia killer – Small Molecules that selectively kill Giardia lamblia: qHTS; Giardia lamblia trophozoite viability; 340,000 compounds, 0.15% hits; activity change, % at 7.66 µM, hits read low; in the data active means activity change below about -80%; inconclusive means between about -30% and that limit;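 further: parasites exposed to compound for two days anaerobically before the ATP read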
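ATP-content bioluminescence gauges trophozoite survival. Cells (100/well) receive compound and incubate anaerobically for 48 hrs at 37 deg C; detection reagent follows for 15-30 min at room temperature.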
Each line names hits and unclear results; the compound was inactive in the other large screens. Unless noted, the call rests on the fitted dose curve; in most records, active means well fitted curve in the direction sought with a large enough effect; inconclusive means small, poorly fitted or top-dose-only effect, or another doubt; inactive means no such curve, though single readings can be large; an effect the other way counts as inactive or inconclusive.

CCC(=O)NC(c1ccc(C)cc1)c1ccc2cccnc2c1O (configuration not stated)	Gal4-VP16 FLuc 2.82µM, RORg inh 2.24µM, ELG1 repair inh inconclusive (no result: p53 reactivation)
C/C(=N\Nc1nc2ccccc2s1)c1cccs1	Gal4-VP16 FLuc 3.5µM, RORg inh 0.71µM, ELG1 repair inh inconclusive, p53 reactivation inconclusive
Cc1ccc(-c2csc3nc(SCC(N)=O)n(Cc4ccccc4)c(=O)c23)cc1	Gal4-VP16 FLuc inconclusive, RORg inh 11µM, ELG1 repair inh 23µM
O=C(C[C@@H]1C/C=C/CC[C@@H](Cc2ccc(F)cc2)C(=O)O[C@H](c2ccccc2)CNC1=O)NCCO	ELG1 repair inh inconclusive (no result: Gal4-VP16 FLuc, RORg inh)
C=CCc1cccc(/C=N/NC(=O)c2ccccc2Br)c1O	Gal4-VP16 FLuc 4µM, RORg inh 1.4µM, p53 reactivation inconclusive
Cc1ccc(CCC(=O)Nc2ccc(N(C)C)cc2)o1	Gal4-VP16 FLuc inconclusive, RORg inh 0.562µM
CCN(C(=S)Nc1cc(S(=O)(=O)N2CCOCC2)ccc1Cl)c1cccc2ccccc12	Gal4-VP16 FLuc 22µM, RORg inh inconclusive
COc1ccccc1CNC(=O)C1CCC1	none
CCCc1ccc(-c2ccc(/C=C/C(=O)O)cc2)nc1	Gal4-VP16 FLuc inconclusive, RORg inh 0.16µM, ELG1 repair inh inconclusive, BRCA1 expr up inconclusive, Giardia killer inconclusive
CC(=O)Nc1ccc(S(=O)(=O)N2CCC(c3nc4ccccc4[nH]3)CC2)cc1	none (no result: Gal4-VP16 FLuc)
Cc1cc(C)c(C(=O)COC(=O)Cn2nc(-c3ccccc3)oc2=O)cc1C	none (no result: Gal4-VP16 FLuc, RORg inh)
NS(=O)(=O)c1ccc(CCNc2ncnc3c2c(-c2ccccc2)cn3-c2ccc(F)cc2)cc1	ELG1 repair inh 16µM
CCc1ccccc1N1C(=O)C2C3C=CC(CC3)C2C1=O (configuration not stated)	none
Cc1ccc(C(=O)Nc2ccc3c4c(cccc24)CC3)cc1[N+](=O)[O-]	none
CCCC(=O)NC(c1ccccc1Cl)c1ccc2cccnc2c1O (configuration not stated)	Gal4-VP16 FLuc 4.47µM, RORg inh 2.82µM, ELG1 repair inh inconclusive (no result: p53 reactivation)
Cc1ccc(C(=O)n2c(=S)nc3ccccn32)cc1	Gal4-VP16 FLuc inconclusive, RORg inh 1.6µM, ELG1 repair inh inconclusive, p53 reactivation inconclusive (no result: BRCA1 expr up, Giardia killer)
Cc1cccnc1NC(=O)c1cccc(S(=O)(=O)N2CCCc3ccccc32)c1	Gal4-VP16 FLuc inconclusive, RORg inh 11.2µM, ELG1 repair inh inconclusive
FC(F)(F)c1nnc(-c2ccccc2)nc1Sc1ccccc1	Gal4-VP16 FLuc inconclusive, RORg inh inconclusive
CN1CCN(c2ccc(Cl)cc2NC(=O)CC2OC(=O)c3ccccc32)CC1 (configuration not stated)	none (no result: Gal4-VP16 FLuc, RORg inh)
O=C(Nc1ccccc1)N1N=C(c2ccc(F)cc2)CC1c1ccc(F)cc1 (configuration not stated)	none
O=C(CCCN1C(=O)c2ccccc2C1=O)NCCC1=CCCCC1	none
O=C(N/N=C/c1cccs1)c1cccc2cc[nH]c12	Gal4-VP16 FLuc inconclusive, RORg inh 2.8µM
COc1ccc(-c2nnc(Nc3nc4c(OC)cccc4s3)o2)cc1	Gal4-VP16 FLuc 12.6µM, RORg inh 11.2µM, p53 reactivation inconclusive, Giardia killer inconclusive
COc1ccc(NC(=O)C2CCN(S(C)(=O)=O)CC2)cc1Cl	none
Cn1c(=O)c2c(nc(CN3CCN(Cc4ccccc4)CC3)n2Cc2cccc(Cl)c2)n(C)c1=O	ELG1 repair inh 12µM
CCOc1ccc(S(=O)(=O)Nc2ccc3c(c2)n(C)c(=O)n3C)cc1	Gal4-VP16 FLuc 0.1µM, RORg inh inconclusive
CC1=CCC2C(=O)N(Cc3ccccc3)C(=O)C2C1 (configuration not stated)	none
CCCCCOC(=O)C1[C@H]2C(=O)N(CCCOC)C[C@]23C=C[C@H]1O3 (some centres not stated)	none
COc1cccc(CNc2ccc([N+](=O)[O-])c(NCC(=O)O)n2)c1	none
COc1ccnc(CSC(N)=Nc2ccccc2C(F)(F)F)c1	RORg inh inconclusive, ELG1 repair inh inconclusive, p53 reactivation inconclusive

Source: PubChem (National Center for Advancing Translational Sciences (NCATS))
